According to PubChem BioAssay (NCI):
About 83,000 compounds went through this panel and 20% of them were active in at least one assay; those are over-represented in the sample as a whole.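 Step 1: grow cells in 96-well plates. Step 2: add test compound at a single concentration. Step 3: incubate 48 h. Step 4: record percent growth.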

What was measured:
Assay in all cases: NCI-60 one-dose screen, 48 h (100 = growth as untreated, 0 = no growth, -100 = all killed)
Conditions in all cases: 10 µM unless noted; active = growth percent below 10; inactive = the rest
NCI-H23 lung = test system: NCI-H23 lung
NCI-H226 lung = test system: NCI-H226 lung
NCI-H322M lung = test system: NCI-H322M lung
HOP-62 NSCLC = test system: HOP-62 NSCLC
NCI-H460 lung = test system: NCI-H460 lung
HOP-92 NSCLC = test system: HOP-92 NSCLC
NCI-H522 lung = test system: NCI-H522 lung
A549/ATCC NSCLC = test system: A549/ATCC NSCLC
786-0 renal = test system: 786-0 renal
COLO 205 colon = test system: COLO 205 colon
DU-145 prostate = test system: DU-145 prostate
K-562 leukemia = test system: K-562 leukemia
MALME-3M melanoma = test system: MALME-3M melanoma
MDA-MB-231 breast = test system: MDA-MB-231 breast
RXF 393 renal = test system: RXF 393 renal
SF-268 CNS = test system: SF-268 CNS
SF-295 CNS = test system: SF-295 CNS
SF-539 CNS = test system: SF-539 CNS
UACC-257 melanoma = test system: UACC-257 melanoma
M14 melanoma = test system: M14 melanoma

Measured: growth

Cc1ccc(N2C(=O)c3cccc4c(N)c(S(=O)(=O)O)cc(c34)C2=O)cc1
inactive: NCI-H23 lung 95.7% | NCI-H226 lung 89.7% | NCI-H322M lung 114% | HOP-62 NSCLC 107% | NCI-H460 lung 104% | HOP-92 NSCLC 86.1% | NCI-H522 lung 84.5% | A549/ATCC NSCLC 104% | 786-0 renal 104% | COLO 205 colon 109% | DU-145 prostate 120% | K-562 leukemia 103% | MALME-3M melanoma 135% | MDA-MB-231 breast 106% | RXF 393 renal 111% | SF-268 CNS 108% | SF-295 CNS 129% | SF-539 CNS 107% | UACC-257 melanoma 114% | M14 melanoma 111%

OCC1CCC(O)C(CO)N1 (stereo not given)
inactive: NCI-H23 lung 110% | NCI-H226 lung 104% | NCI-H322M lung 113% | HOP-62 NSCLC 101% | NCI-H460 lung 107% | HOP-92 NSCLC 119% | NCI-H522 lung 103% | A549/ATCC NSCLC 94.2% | 786-0 renal 109% | COLO 205 colon 95% | DU-145 prostate 113% | K-562 leukemia 116% | MALME-3M melanoma 106% | MDA-MB-231 breast 106% | RXF 393 renal 107% | SF-268 CNS 106% | SF-295 CNS 91% | SF-539 CNS 87.9% | UACC-257 melanoma 110% | M14 melanoma 96.5%

CC(=O)Nc1ncc(S(=O)(=O)c2ccc([N+](=O)[O-])cc2)s1
inactive: NCI-H23 lung 117% | NCI-H226 lung 105% | NCI-H322M lung 113% | HOP-62 NSCLC 93.2% | NCI-H460 lung 113% | HOP-92 NSCLC 110% | NCI-H522 lung 94.3% | A549/ATCC NSCLC 103% | 786-0 renal 98% | COLO 205 colon 106% | DU-145 prostate 113% | K-562 leukemia 99.3% | MALME-3M melanoma 118% | MDA-MB-231 breast 123% | RXF 393 renal 115% | SF-268 CNS 100% | SF-295 CNS 112% | SF-539 CNS 113% | UACC-257 melanoma 104% | M14 melanoma 97.3%

C=CCN1CCCC1=O
inactive: NCI-H23 lung 106% | NCI-H226 lung 102% | NCI-H322M lung 89.3% | HOP-62 NSCLC 106% | NCI-H460 lung 105% | HOP-92 NSCLC 99.6% | NCI-H522 lung 101% | A549/ATCC NSCLC 112% | 786-0 renal 105% | COLO 205 colon 95.4% | DU-145 prostate 114% | K-562 leukemia 86.7% | MALME-3M melanoma 96.9% | MDA-MB-231 breast 94.7% | RXF 393 renal 128% | SF-268 CNS 108% | SF-295 CNS 98.3% | SF-539 CNS 93% | UACC-257 melanoma 119% | M14 melanoma 98.8%

CC(=O)OCC1CCC(COC(C)=O)CC1 (stereo not given)
inactive: NCI-H23 lung 95.5% | NCI-H226 lung 105% | NCI-H322M lung 96.6% | HOP-62 NSCLC 90.8% | NCI-H460 lung 110% | HOP-92 NSCLC 125% | NCI-H522 lung 67.4% | A549/ATCC NSCLC 79.7% | 786-0 renal 95.3% | COLO 205 colon 120% | DU-145 prostate 102% | K-562 leukemia 104% | MALME-3M melanoma 104% | MDA-MB-231 breast 119% | RXF 393 renal 106% | SF-268 CNS 95.1% | SF-295 CNS 99% | SF-539 CNS 104% | UACC-257 melanoma 82.9% | M14 melanoma 111%

CCCCOC(=O)c1ccccc1O
inactive: NCI-H23 lung 108% | NCI-H226 lung 105% | NCI-H322M lung 112% | HOP-62 NSCLC 110% | NCI-H460 lung 113% | HOP-92 NSCLC 111% | NCI-H522 lung 125% | A549/ATCC NSCLC 113% | 786-0 renal 109% | COLO 205 colon 115% | DU-145 prostate 120% | K-562 leukemia 131% | MALME-3M melanoma 104% | MDA-MB-231 breast 104% | RXF 393 renal 161% | SF-268 CNS 117% | SF-295 CNS 110% | SF-539 CNS 106% | UACC-257 melanoma 99.4% | M14 melanoma 117%

CC(C)c1ncc([N+](=O)[O-])n1C
inactive: NCI-H23 lung 103% | NCI-H226 lung 102% | NCI-H322M lung 126% | HOP-62 NSCLC 118% | NCI-H460 lung 106% | HOP-92 NSCLC 104% | NCI-H522 lung 96.4% | A549/ATCC NSCLC 96.9% | 786-0 renal 108% | COLO 205 colon 108% | DU-145 prostate 122% | K-562 leukemia 123% | MALME-3M melanoma 129% | MDA-MB-231 breast 118% | RXF 393 renal 115% | SF-268 CNS 121% | SF-295 CNS 127% | SF-539 CNS 98.2% | UACC-257 melanoma 97.2% | M14 melanoma 103%

N#Cc1ccc(OC(=O)Nc2c(Cl)cc(Cl)cc2Cl)cc1
inactive: NCI-H23 lung 109% | NCI-H226 lung 107% | NCI-H322M lung 100% | HOP-62 NSCLC 103% | NCI-H460 lung 139% | HOP-92 NSCLC 98.9% | NCI-H522 lung 89.8% | A549/ATCC NSCLC 96.3% | 786-0 renal 100% | COLO 205 colon 128% | DU-145 prostate 111% | K-562 leukemia 101% | MALME-3M melanoma 95% | MDA-MB-231 breast 101% | RXF 393 renal 125% | SF-268 CNS 112% | SF-295 CNS 108% | SF-539 CNS 91.7% | UACC-257 melanoma 97.7% | M14 melanoma 112%
